# Laboratory results taken from PubChem BioAssay (EPA / NIEHS).
# Calls of active or inactive are those of the source. Rule for the calls: active = hit-call score of the fitted dose curve at least 0.9, where 1 is the maximum; inactive = score below 0.9.
# Columns and labels:
# [1] = ATG_GLI_CIS: Attagene CIS-FACTORIAL HepG2 Assay for human Zinc Finger Protein GLI1 (AID 2282945); settings: HepG2, Attagene cis-factorial reporter mRNA, GLI element; actives raise or lower the signal
# Method in brief: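 HepG2 cells transiently transfected with cis-promoter multiplexed reporter units report endogenous transcription factor activity. After 24 h chemical exposure, reporter mRNA was quantified by RT-PCR, 6-FAM labelling, HpaI digestion and capillary electrophoresis, with bidirectional fitting against DMSO.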
# [2] = ATG_GRE_CIS: Attagene CIS-FACTORIAL HepG2 Assay for human Glucocorticoid Response Elements (GRE) (AID 2282947); settings: HepG2 GRE cis-reporter, Attagene multiplex mRNA; actives raise or lower the signal
# Method in brief: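 HepG2 cells transiently transfected with multiple cis-promoter reporter units measure endogenous TF activity; 24 h compound exposure. Reporter mRNA quantified by RT-PCR, FAM labelling, HpaI digestion and capillary electrophoresis; bidirectional fit vs DMSO baseline.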
# [3] = ATG_ISRE_CIS: Attagene CIS-FACTORIAL HepG2 Assay for human Interferon Regulatory Factor 1 (IRF1) binding to an Interferon-Stimulated Response Element (ISRE) (AID 2282948); settings: HepG2 ISRE cis-reporter (Attagene), mRNA transcription readout; actives raise or lower the signal
# Method in brief: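 Cell-based cis-reporter assay; HepG2; 24 h exposure; reporter mRNA by RT-PCR plus capillary electrophoresis fluorescence; activity in either direction scored relative to DMSO.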
# [4] = ATG_M_32_CIS: Attagene CIS-FACTORIAL HepG2 Assay for M32 Transcription Factor (Internal Marker) (AID 2282949); settings: HepG2 Attagene cis-factorial M32 reporter, mRNA; actives raise or lower the signal;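 note: background control marker of the multiplexed CIS panel rather than a real target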
# Method in brief: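 Internal background marker read-out: RT-PCR/capillary electrophoresis fluorescence of reporter transcripts from transiently transfected HepG2 cells after 24 h chemical exposure. Activity fitted bidirectionally relative to DMSO negative control.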
# [5] = ATG_M_06_CIS: Attagene CIS-FACTORIAL HepG2 Assay for M06 Transcription Factor (Internal Marker) (AID 2282950); settings: HepG2 Attagene CIS-FACTORIAL M06 internal marker reporter; actives raise or lower the signal
# Method in brief: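 Terse: HepG2, transient MRTU transfection (FuGene 6), 24 h dosing; total RNA, oligo(dT) RT, PCR, FAM label, HpaI cut, capillary electrophoresis; bidirectional fit vs DMSO baseline; background-control endpoint.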
# [6] = molecular target: Hypoxia-inducible factor 1-alpha (Homo sapiens) (UniProt Q16665); assay: ATG_HIF1a_CIS: Attagene CIS-FACTORIAL HepG2 Assay for human Hypoxia Inducible Factor 1 (HIF1A) (AID 2282951); settings: HepG2 Attagene cis-factorial HIF1a reporter transcription; actives raise or lower the signal
# Method in brief: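 HepG2 cells transiently transfected with multiple cis-regulated reporter transcription units measure endogenous transcription factor activity. After 24 h exposure, reporter mRNA is quantified by RT-PCR with 6-FAM labelling, HpaI digestion and capillary electrophoresis. Bidirectional fitting against DMSO.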
# [7] = molecular target: Hepatocyte nuclear factor 6 (Homo sapiens) (UniProt Q9UBC0); assay: ATG_HNF6_CIS: Attagene CIS-FACTORIAL HepG2 Assay for human Hepatocyte Nuclear Factor 6 (HNF6) (AID 2282952); settings: HepG2 Attagene cis-factorial HNF6 reporter transcription; actives raise or lower the signal
# Method in brief: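 HepG2 cells transiently transfected with cis-element-driven multiple reporter transcription units, dosed 24 h; reporter mRNA quantified by RT-PCR, FAM primer extension, HpaI digestion and capillary electrophoresis; bidirectional fit versus DMSO baseline.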
# [8] = molecular target: Heat shock factor protein 1 (Homo sapiens) (UniProt Q00613); assay: ATG_HSE_CIS: Attagene CIS-FACTORIAL HepG2 Assay for human Heat Shock Transcription Factor 1 (HSE) (AID 2282953); settings: HepG2 HSE cis-reporter, Attagene RNA transcription; actives raise or lower the signal
# Method in brief: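 Read-out: fluorescence of reporter-specific RT-PCR fragments separated by capillary electrophoresis. HepG2 carrying transfected cis-element reporter units; 24 h dosing; activity fitted in both directions relative to DMSO baseline.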
# [9] = ATG_MRE_CIS: Attagene CIS-FACTORIAL HepG2 Assay for human Metal Responsive Element (MRE) (AID 2282954); settings: HepG2 MRE cis-reporter transcription, Attagene multiplex; actives raise or lower the signal
# Method in brief: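 HepG2 cells transiently transfected with multiple cis-element reporter units measure endogenous MTF1-driven transcription. After 24 h compound exposure, reporter mRNA is quantified by RT-PCR with 6-FAM labelling, HpaI digestion and capillary electrophoresis; bidirectional fits versus DMSO.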
# [10] = ATG_PBREM_CIS: Attagene CIS-FACTORIAL HepG2 Assay for human Phenobarbital-responsive Enhancer Module (PBREM) (AID 2282955); settings: HepG2 PBREM cis-reporter, Attagene multiplexed transcription; actives raise or lower the signal
# Method in brief: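 HepG2 cells transiently transfected with multiple cis-regulated reporter units measure endogenous transcription factor activity; 24 h compound exposure. Reporter mRNA quantified by RT-PCR, fluorescent labelling, HpaI digestion and capillary electrophoresis; bidirectional fit versus DMSO.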
# [11] = molecular target: Paired box protein Pax-6 (Homo sapiens) (UniProt P26367); assay: ATG_Pax6_CIS: Attagene CIS-FACTORIAL HepG2 Assay for human Paired Box 6 (PAX6) (AID 2282956); settings: HepG2 CIS-FACTORIAL PAX6 reporter transcription, RNA readout; actives raise or lower the signal
# Method in brief: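 Multiplexed cis-reporter HepG2 system; 24 h treatment; reporter mRNA read by RT-PCR/CE fluorescence; bidirectional fit vs DMSO.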
# [12] = ATG_PXRE_CIS: Attagene CIS-FACTORIAL HepG2 Assay for human Pregnane X Receptor Element (PXRE) (AID 2282957); settings: HepG2 Attagene CIS-FACTORIAL PXRE reporter, mRNA; actives raise or lower the signal
# Method in brief: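 HepG2 cells transiently transfected with cis-regulated multiple reporter transcription units; endogenous factor activity measured as reporter mRNA 24 h after dosing. RT-PCR, fluorescent primer extension, HpaI digestion, capillary electrophoresis; bidirectional fit versus DMSO baseline.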
# [13] = ATG_RORE_CIS: Attagene CIS-FACTORIAL HepG2 Assay for human RAR-related Orphan Receptor Element (RORE) (AID 2282959); settings: HepG2 Attagene cis-factorial RORE reporter, mRNA; actives raise or lower the signal
# Method in brief: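 HepG2 cells carrying transiently transfected cis-regulated reporter units; RORE-driven reporter mRNA quantified 24 h post-dosing by RT-PCR, 6-FAM primer extension, HpaI digestion and capillary electrophoresis. Bidirectional fit versus DMSO.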
# [14] = ATG_Sox_CIS: Attagene CIS-FACTORIAL HepG2 Assay for human SRY-box transcription factor (SOX) (AID 2282960); settings: HepG2 Attagene cis-factorial SOX reporter, mRNA; actives raise or lower the signal
# Method in brief: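 HepG2 cells transiently transfected with multiple cis-regulated reporter units, then dosed for 24 h. Reporter mRNA quantified by RT-PCR, fluorescent labelling, HpaI digestion and capillary electrophoresis; bidirectional fit versus DMSO.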
# [15] = molecular target: Transcription factor Sp1 (Homo sapiens) (UniProt P08047); assay: ATG_Sp1_CIS: Attagene CIS-FACTORIAL HepG2 Assay for human Specificity Protein 1 (Sp1) (AID 2282961); settings: HepG2 Sp1 cis-reporter transcription, actives raise or lower the signal
# Method in brief: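 HepG2 cells transiently transfected with multiplexed cis-regulated reporter constructs, chemical exposure 24 h. Reporter mRNA quantified by RT-PCR with capillary electrophoresis; bidirectional fit relative to DMSO.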
# [16] = ATG_SREBP_CIS: Attagene CIS-FACTORIAL HepG2 Assay for human Sterol Regulatory Element Binding (SREBP) (AID 2282962); settings: HepG2 Attagene cis-factorial SREBP reporter, mRNA; actives raise or lower the signal
# Method in brief: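 mRNA induction of transfected cis-promoter reporters in HepG2 cells, 24 h post-dose. Detection: RT-PCR with 6-FAM-labelled products, HpaI digest, capillary electrophoresis. DMSO served as negative control and baseline.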
# [17] = molecular target: Signal transducer and activator of transcription 3 (Homo sapiens) (UniProt P40763); assay: ATG_STAT3_CIS: Attagene CIS-FACTORIAL HepG2 Assay for human Signal Transducer and Activator of Transcription 3 (STAT3) (AID 2282963); settings: HepG2, Attagene cis-factorial STAT3 reporter transcription; actives raise or lower the signal
# Method in brief: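 HepG2 cells transiently transfected with cis-element-driven multiple reporter transcription units; after 24 h chemical exposure, reporter mRNA measured by RT-PCR, 6-FAM primer-extension labelling, HpaI digestion and capillary electrophoresis. Bidirectional fitting versus DMSO baseline.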
# [18] = ATG_TA_CIS: Attagene CIS-FACTORIAL HepG2 Assay for human TA Basal Promoter (AID 2282964); settings: HepG2 Attagene CIS-factorial TA basal promoter reporter; actives raise or lower the signal
# Method in brief: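 Transfected HepG2, 24 h compound exposure; RNA → RT-PCR → FAM primer extension → HpaI cut → CE fluorescence. Gain/loss-of-signal fitted against DMSO negative control. Background-control readout.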
# [19] = ATG_PPRE_CIS: Attagene CIS-FACTORIAL HepG2 Assay for human Peroxisome Proliferator-activated Response Element (PPRE) (AID 2282958); settings: HepG2 PPRE cis-element reporter, Attagene transcription factor profiling; actives raise or lower the signal
# Method in brief: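 HepG2 cells are transiently transfected with multiplexed cis-promoter reporter units to report endogenous PPAR activity. After 24 h dosing, reporter mRNA is read by RT-PCR and capillary electrophoresis. Fitting is bidirectional against DMSO.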
# Transcription factor Sp1 (Homo sapiens), sequence (P08047 whole entry, looked up): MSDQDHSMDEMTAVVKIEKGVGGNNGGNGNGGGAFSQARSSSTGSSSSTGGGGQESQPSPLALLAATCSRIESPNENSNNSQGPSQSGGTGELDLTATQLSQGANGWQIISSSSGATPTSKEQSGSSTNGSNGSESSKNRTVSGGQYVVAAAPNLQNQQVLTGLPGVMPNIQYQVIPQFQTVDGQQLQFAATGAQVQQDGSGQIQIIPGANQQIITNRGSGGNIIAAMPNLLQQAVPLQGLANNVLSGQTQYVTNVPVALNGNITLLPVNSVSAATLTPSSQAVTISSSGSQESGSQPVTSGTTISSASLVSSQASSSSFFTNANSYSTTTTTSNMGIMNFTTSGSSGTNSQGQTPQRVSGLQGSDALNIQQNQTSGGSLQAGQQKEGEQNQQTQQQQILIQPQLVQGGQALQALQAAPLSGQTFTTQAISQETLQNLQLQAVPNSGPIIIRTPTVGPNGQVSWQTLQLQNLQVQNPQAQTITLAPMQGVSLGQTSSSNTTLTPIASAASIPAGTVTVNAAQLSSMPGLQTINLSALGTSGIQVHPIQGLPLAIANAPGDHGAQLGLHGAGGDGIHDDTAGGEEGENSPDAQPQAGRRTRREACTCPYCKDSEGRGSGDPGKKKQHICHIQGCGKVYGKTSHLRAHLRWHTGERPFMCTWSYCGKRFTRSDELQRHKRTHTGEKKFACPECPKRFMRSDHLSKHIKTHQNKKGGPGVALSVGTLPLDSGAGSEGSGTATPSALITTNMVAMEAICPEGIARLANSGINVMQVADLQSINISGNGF
# Hepatocyte nuclear factor 6 (Homo sapiens), sequence (Q9UBC0 whole entry, looked up): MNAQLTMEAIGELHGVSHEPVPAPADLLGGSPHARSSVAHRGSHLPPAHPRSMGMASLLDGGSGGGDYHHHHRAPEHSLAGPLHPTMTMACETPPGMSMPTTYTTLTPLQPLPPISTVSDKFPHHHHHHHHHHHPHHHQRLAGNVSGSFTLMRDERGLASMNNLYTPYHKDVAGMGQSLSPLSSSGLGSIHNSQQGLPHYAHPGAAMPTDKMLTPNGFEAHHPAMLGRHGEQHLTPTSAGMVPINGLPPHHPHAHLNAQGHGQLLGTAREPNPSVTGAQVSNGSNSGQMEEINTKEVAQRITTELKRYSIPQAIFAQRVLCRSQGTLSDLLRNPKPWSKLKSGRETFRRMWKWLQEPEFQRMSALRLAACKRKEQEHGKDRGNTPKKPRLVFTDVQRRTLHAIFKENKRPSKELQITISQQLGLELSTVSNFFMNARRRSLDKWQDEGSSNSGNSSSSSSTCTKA
# Paired box protein Pax-6 (Homo sapiens), sequence (P26367 whole entry, looked up): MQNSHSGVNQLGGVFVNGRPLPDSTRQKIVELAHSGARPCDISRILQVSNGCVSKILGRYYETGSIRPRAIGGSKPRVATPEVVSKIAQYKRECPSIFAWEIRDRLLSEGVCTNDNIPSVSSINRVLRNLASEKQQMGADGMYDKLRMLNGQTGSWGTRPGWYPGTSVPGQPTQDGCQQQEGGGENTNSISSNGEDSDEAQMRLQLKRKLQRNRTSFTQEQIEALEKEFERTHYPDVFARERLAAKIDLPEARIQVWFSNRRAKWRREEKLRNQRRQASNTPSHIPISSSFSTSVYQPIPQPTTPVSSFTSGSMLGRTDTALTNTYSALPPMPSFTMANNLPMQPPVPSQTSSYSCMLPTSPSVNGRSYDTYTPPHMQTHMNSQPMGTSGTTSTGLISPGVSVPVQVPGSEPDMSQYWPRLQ
# Signal transducer and activator of transcription 3 (Homo sapiens), sequence (P40763 whole entry, looked up): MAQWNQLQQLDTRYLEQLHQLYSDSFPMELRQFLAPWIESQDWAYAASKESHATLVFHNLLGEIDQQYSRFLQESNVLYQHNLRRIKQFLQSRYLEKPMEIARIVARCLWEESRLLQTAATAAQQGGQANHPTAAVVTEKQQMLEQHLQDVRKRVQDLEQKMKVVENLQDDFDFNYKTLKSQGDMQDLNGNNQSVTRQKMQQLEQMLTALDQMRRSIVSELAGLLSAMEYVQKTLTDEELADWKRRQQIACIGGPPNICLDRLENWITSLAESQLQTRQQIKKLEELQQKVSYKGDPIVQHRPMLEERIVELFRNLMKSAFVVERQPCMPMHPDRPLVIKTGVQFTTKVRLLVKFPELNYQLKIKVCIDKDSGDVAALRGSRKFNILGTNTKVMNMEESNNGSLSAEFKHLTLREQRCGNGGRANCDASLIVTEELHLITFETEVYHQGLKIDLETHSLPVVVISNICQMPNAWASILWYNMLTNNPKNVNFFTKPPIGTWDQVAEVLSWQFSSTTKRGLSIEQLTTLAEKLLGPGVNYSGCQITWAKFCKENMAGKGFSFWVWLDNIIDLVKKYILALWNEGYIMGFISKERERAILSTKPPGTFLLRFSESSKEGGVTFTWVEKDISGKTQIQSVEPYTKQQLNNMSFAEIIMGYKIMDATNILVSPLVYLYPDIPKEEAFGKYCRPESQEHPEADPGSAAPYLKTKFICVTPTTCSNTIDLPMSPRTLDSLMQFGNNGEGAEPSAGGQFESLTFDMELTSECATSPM
# Hypoxia-inducible factor 1-alpha (Homo sapiens), sequence (Q16665 whole entry, looked up): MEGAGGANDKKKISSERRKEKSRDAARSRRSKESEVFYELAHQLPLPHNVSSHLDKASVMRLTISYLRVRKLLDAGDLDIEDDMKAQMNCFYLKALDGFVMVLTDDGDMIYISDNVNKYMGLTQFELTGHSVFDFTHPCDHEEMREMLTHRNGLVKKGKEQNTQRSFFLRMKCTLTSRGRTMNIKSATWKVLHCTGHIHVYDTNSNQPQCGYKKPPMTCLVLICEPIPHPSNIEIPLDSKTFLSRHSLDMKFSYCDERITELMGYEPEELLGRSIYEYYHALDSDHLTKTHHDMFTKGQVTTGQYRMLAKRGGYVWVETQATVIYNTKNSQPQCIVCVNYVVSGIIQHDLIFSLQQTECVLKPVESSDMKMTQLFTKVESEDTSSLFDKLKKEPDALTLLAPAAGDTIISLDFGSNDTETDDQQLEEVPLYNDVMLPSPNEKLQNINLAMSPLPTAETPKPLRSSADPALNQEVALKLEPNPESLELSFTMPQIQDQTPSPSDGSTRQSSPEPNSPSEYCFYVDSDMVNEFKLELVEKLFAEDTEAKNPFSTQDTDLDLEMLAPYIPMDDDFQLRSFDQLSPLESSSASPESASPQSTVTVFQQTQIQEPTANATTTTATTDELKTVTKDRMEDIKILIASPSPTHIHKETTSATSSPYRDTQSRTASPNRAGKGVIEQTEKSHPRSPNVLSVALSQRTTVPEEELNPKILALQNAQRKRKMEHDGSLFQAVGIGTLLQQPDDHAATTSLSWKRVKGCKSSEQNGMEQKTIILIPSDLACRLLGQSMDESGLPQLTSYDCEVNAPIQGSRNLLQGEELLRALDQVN
# Heat shock factor protein 1 (Homo sapiens), sequence (Q00613 whole entry, looked up, the tested form may be a part): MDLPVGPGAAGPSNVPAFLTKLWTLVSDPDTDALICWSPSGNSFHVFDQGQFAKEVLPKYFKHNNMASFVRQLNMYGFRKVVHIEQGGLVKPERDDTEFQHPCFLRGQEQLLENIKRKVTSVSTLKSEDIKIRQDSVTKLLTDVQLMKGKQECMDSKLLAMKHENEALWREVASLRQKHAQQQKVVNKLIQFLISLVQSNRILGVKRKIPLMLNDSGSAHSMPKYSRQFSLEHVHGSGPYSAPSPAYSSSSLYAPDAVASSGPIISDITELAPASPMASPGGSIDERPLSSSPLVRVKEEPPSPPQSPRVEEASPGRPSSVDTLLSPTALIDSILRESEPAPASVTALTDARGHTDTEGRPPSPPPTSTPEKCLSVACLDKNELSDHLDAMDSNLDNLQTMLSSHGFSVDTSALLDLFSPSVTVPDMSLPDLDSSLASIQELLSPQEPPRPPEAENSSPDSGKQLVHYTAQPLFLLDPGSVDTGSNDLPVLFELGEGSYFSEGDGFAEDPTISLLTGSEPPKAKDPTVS
smiles,measurement,setting,value
CCCCOCCOC(=O)COc1ccc(Cl)cc1Cl,outcome,[1],inactive
same,outcome,[2],inactive
same,outcome,[3],inactive
same,outcome,[4],inactive
same,outcome,[5],inactive
same,outcome,[6],inactive
same,outcome,[7],inactive
same,outcome,[8],inactive
same,outcome,[9],inactive
same,outcome,[10],inactive
same,outcome,[11],inactive
same,AC50,[12],39.9 µM (active)
same,outcome,[13],inactive
same,outcome,[14],inactive
same,outcome,[15],inactive
same,outcome,[16],inactive
same,outcome,[17],inactive
same,outcome,[18],inactive
CCCC=C(C=O)CC,outcome,[1],inactive
same,outcome,[2],inactive
same,outcome,[3],inactive
same,outcome,[4],inactive
same,outcome,[5],inactive
same,outcome,[6],inactive
same,outcome,[7],inactive
same,outcome,[8],inactive
same,outcome,[9],inactive
same,outcome,[10],inactive
same,outcome,[11],inactive
same,AC50,[12],7.92 µM (active)
same,outcome,[14],inactive
same,outcome,[15],inactive
same,outcome,[16],inactive
same,outcome,[17],inactive
same,outcome,[18],inactive
CC(=O)C(C)C,outcome,[1],inactive
same,outcome,[2],inactive
same,outcome,[3],inactive
same,outcome,[4],inactive
same,outcome,[5],inactive
same,outcome,[6],inactive
same,outcome,[7],inactive
same,outcome,[8],inactive
same,outcome,[9],inactive
same,outcome,[11],inactive
same,outcome,[12],inactive
same,outcome,[19],inactive
same,outcome,[13],inactive
same,outcome,[14],inactive
same,outcome,[15],inactive
same,outcome,[16],inactive
same,outcome,[17],inactive
same,outcome,[18],inactive
CCCCCCCCCCCC(=O)OCC,outcome,[1],inactive
same,outcome,[2],inactive
same,outcome,[3],inactive
same,outcome,[4],inactive
same,outcome,[5],inactive
same,outcome,[6],inactive
same,outcome,[7],inactive
same,outcome,[8],inactive
same,outcome,[9],inactive
same,outcome,[12],inactive
same,outcome,[19],inactive
same,outcome,[13],inactive
same,outcome,[14],inactive
same,outcome,[15],inactive
same,outcome,[16],inactive
same,outcome,[17],inactive
same,outcome,[18],inactive
CC(C)c1ccc(O)c(C(C)C)c1,outcome,[1],inactive
same,outcome,[2],inactive
same,outcome,[3],inactive
same,outcome,[4],inactive
same,outcome,[5],inactive
same,outcome,[6],inactive
same,outcome,[7],inactive
same,outcome,[8],inactive
same,outcome,[9],inactive
same,outcome,[10],inactive
same,AC50,[12],2.98 µM (active)
same,outcome,[19],inactive
same,outcome,[13],inactive
same,outcome,[14],inactive
same,outcome,[15],inactive
same,outcome,[16],inactive
same,outcome,[17],inactive
same,outcome,[18],inactive
CC(C)CO,outcome,[1],inactive
same,outcome,[2],inactive
same,outcome,[3],inactive
same,outcome,[4],inactive
same,outcome,[5],inactive
same,outcome,[6],inactive
same,outcome,[7],inactive
same,outcome,[8],inactive
same,outcome,[9],inactive
same,outcome,[10],inactive
same,outcome,[11],inactive
same,outcome,[12],inactive
same,outcome,[13],inactive
same,outcome,[14],inactive
same,outcome,[15],inactive
same,outcome,[16],inactive
same,outcome,[18],inactive
CCOC(=O)/C=C\C(=O)OCC,outcome,[1],inactive
same,outcome,[2],inactive
same,outcome,[3],inactive
same,outcome,[4],inactive
same,outcome,[5],inactive
same,outcome,[6],inactive
same,outcome,[7],inactive
same,outcome,[8],inactive
same,outcome,[9],inactive
same,outcome,[12],inactive
same,AC50,[19],7.64 µM (active)
same,outcome,[13],inactive
same,outcome,[14],inactive
same,outcome,[15],inactive
same,outcome,[16],inactive
same,outcome,[17],inactive
same,outcome,[18],inactive
CCCCCC[C@@H](O)C/C=C\CCCCCCCC(=O)OCC(O)CO (some centres undefined),AC50,[1],143 µM (active)
same,AC50,[2],149 µM (active)
same,outcome,[3],inactive
same,AC50,[4],160 µM (active)
same,outcome,[5],inactive
same,AC50,[6],67.2 µM (active)
same,outcome,[7],inactive
same,AC50,[8],184 µM (active)
same,AC50,[9],144 µM (active)
same,AC50,[11],134 µM (active)
same,outcome,[12],inactive
same,AC50,[19],11 µM (active)
same,outcome,[13],inactive
same,outcome,[14],inactive
same,AC50,[16],122 µM (active)
same,outcome,[17],inactive
same,AC50,[18],150 µM (active)
